Most compounds without a hit are left out; they make up all but 2.2% or so of the library.
TMEM16A inh: inhibitors of mouse TMEM16A calcium-activated chloride channel; Q8BHY3; HEK293 TMEM16A/YFP iodide influx fluorescence, ionomycin; normalized B-score (activity score, 25-100; higher = stronger inhibition) at 10 µM; 310,000 compounds, 1.2% hits; AID 588511;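 active = ratio plate-corrected score three or more library SD toward inhibition, starting fluorescence score within five deviations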;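 note: score derived from kinetic fluorescence span divided by baseline fluorescence per well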
TLR9-MyD88 inh: inhibitors of human TLR9-MyD88 binding; CHO BLA complementation TLR9-MyD88, CCF4 FRET ratio; inhibition, % at 4.98 µM; 340,000 compounds, 0.21% hits;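 active = inhibition above the mean over all tested compounds plus 3 SD, cut at about 21% in these data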;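 note: 0% = DMSO only wells and 100% = clavulanate BLA inhibitor control wells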
TMEM16A act: activators or potentiators of mouse TMEM16A chloride channel. Q8BHY3. HEK293 TMEM16A/YFP-H148Q/I152L, iodide quench fluorescence; hits give low values. B-score at 10 µM. 340,000 compounds, 0.3% hits;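 active = fluorescence-ratio B-score plate-corrected deviation score at least 3 library SD below zero, with starting fluorescence score within 5 deviations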;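 note: channel opened by trigger with iodide after compound preincubation; score built on the fluorescence ratio of max minus min over baseline; more negative score means more quench and so TMEM16A activation or potentiation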
TLR4-MyD88 BLA: TLR4-MyD88 interaction inhibition in cells; HeLa CL3-4 TLR4/MyD88 BLA complementation, FRET ratio; inhibition, % at 8.4 µM; 200,000 compounds, 0.18% hits; AID 861; in the data active = inhibition above about 25%;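 note: 0% = vehicle and 100% = reference inhibitor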
GRK2 inh: blocks RNA aptamer binding to human GRK2. 330,000 compounds, 0.59% hits. inhibition of aptamer binding, % at 10 µM. bead flow cytometry, FAM-aptamer displacement from GRK2. P25098;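 active = inhibition of aptamer binding above 40%, roughly 3 SD of noise, on plates passing a quality check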;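 note: median bead fluorescence of bound FAM aptamer so fluorescent compounds give negative values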
NOD2 RIPK2 PPI: blocks binding of human NOD2 to RIPK2; O43353; CHO BLA complementation NOD2-RIPK2, CCF4 ratio; inhibition, % at 4.98 µM; 360,000 compounds, 0.38% hits; AID 624267; in the data active = inhibition above about 21%;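 note: 0% = vehicle only and 100% = reference blocker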
NOD2-RIPK2 conf: NOD2-RIPK2 interaction inhibition confirmed. shares compounds with NOD2 RIPK2 PPI. 1,200 compounds, 70% hits. inhibition, % at 4.98 µM. CHO cells, NOD2-RIPK2 BLA complementation, CCF4 FRET. AID 624370;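 active = mean inhibition across replicates above a set limit taken from the earlier primary screen, cut at about 21% in these data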;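 note: 0% = DMSO-only wells and the high end = clavulanate BLA-blocked wells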
BLA counter: NOD2-RIPK2 counterscreen BLA reporter activity. shares compounds with NOD2 RIPK2 PPI. inhibition, % at 4.98 µM. 1,200 compounds, 57% hits. CHO BLA reporter, CCF4 FRET ratio. AID 624371;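 active = mean inhibition above the low-control mean inhibition plus three low-control SD, cut at about 11% in these data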;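 note: 0% = DMSO only wells and 100% = clavulanate high control wells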
* hit, by the source's call; i = inactive; · = no result given.

SMILES	TMEM16A inh	TLR9-MyD88 inh	TMEM16A act	TLR4-MyD88 BLA	GRK2 inh	NOD2 RIPK2 PPI	NOD2-RIPK2 conf	BLA counter
CCCCCNC(=O)C(c1ccncc1)n1c(=O)c(-c2cc3ccccc3[nH]2)nc2ccccc21 (centres undefined)	·	·	·	·	·	50*	51*	69*
O=C(NC1CCC1)C1CCC(=O)N(Cc2ccc(Cl)cc2)C1 (centres undefined)	·	-15	·	·	·	8	·	·
O=C(Nc1ccc(F)cc1)c1nn(-c2ccccc2)c(=O)cc1Cl	·	7	i	6	·	36*	40*	5
COc1ccc2nc3oc(C(=O)Nc4ccc(OC)c(OC)c4)cc3cc2c1	i	-4	i	-5	35	3	·	·
CCOc1ccc(NC(=O)CSc2nc3c([nH]c4ccccc43)c(=O)n2C)cc1	i	2	i	7	1	7	·	·
CCCCCNC(=O)C(c1ccc(OC)cc1)n1c(=O)c(-c2cc3ccccc3[nH]2)nc2ccccc21 (centres undefined)	·	·	·	·	·	44*	39*	62*
COc1cc(N2C(=O)C=CC2=O)c(OC)cc1Cl	i	17	i	·	1	51*	80*	23*
O=C1/C(=C/c2ccccc2)CN(C(=O)CCN2CCOCC2)C/C1=C\c1ccccc1	·	7	i	·	·	27*	31*	2
O=C(Nc1ccc(F)cc1)C(c1cc2ccccc2o1)N1CCN(C(=O)c2ccco2)CC1 (centres undefined)	·	·	·	·	·	4	·	·
CCCNC(=O)C1(C)CCN(CCOc2ccc(Cl)cc2)C1 (centres undefined)	·	·	·	·	·	4	·	·
N#C/C(=C(/O)c1ccccc1F)c1nc2cc(C(F)(F)F)ccc2s1	i	-5	i	0	2	1	·	·
Nc1ccc2cc3[nH]c4cc(N)ccc4c3nc2c1	·	11	i	·	·	39*	73*	66*
Cc1ccc(/C=C2\Oc3c(ccc(O)c3CN3CCN(C)CC3)C2=O)cc1	i	12	i	12	2	29*	21	25*
CN(C)c1ccc(CNC(=O)CC[C@H]2O[C@@H](n3cnc4c(NC(=O)c5ccccc5)ncnc43)[C@H](O)[C@@H]2O)cc1	·	·	·	·	·	-6	·	·
CC(C)(C)NC(=O)C(c1ccc(-c2ccccc2)cc1)n1c(=O)c(-c2cc3ccccc3[nH]2)nc2ccccc21 (centres undefined)	·	·	·	·	·	40*	34*	63*
NC(=O)CSc1nc(-c2ccccc2)nc2ccccc12	i	-7	·	·	1	-36	·	·
Nc1sc2c(c1C(=O)NCCc1ccccc1)CCCC2	·	·	·	·	·	1	·	·
C/C(=N\NC(=O)c1cc(-c2ccncc2)nc2ccccc12)c1ccc(N2CCOCC2)cc1	i	7	i	-12	0	24*	6	2
O=C1C(=C(c2ccccc2)N2CCOCC2)Cc2ccccc21	·	15	·	·	·	84*	85*	6
Cc1cccc(C)c1N1CCN(C(c2cc3ccccc3o2)c2nnnn2C(C)(C)C)CC1 (centres undefined)	·	·	·	·	·	21*	-4	-5
COc1ccccc1C(=O)NCc1ccco1	i	10	i	·	0	-1	·	·
O=C(NC(Cc1ccccc1)C(=O)NC(Cc1ccccc1)C(=O)O)c1ccccc1 (centres undefined)	i	1	i	4	2	-1	·	·
CCOc1ccc(S(=O)(=O)Nc2cccc(Cl)c2)cc1	i	7	i	-10	1	-8	·	·
O=C(CCc1ccccc1)Nc1ccccc1	i	-11	i	-4	0	35*	-2	-1
NC(=O)c1ccccc1NC(=O)c1ccccc1Cl	i	2	i	·	1	1	·	·
SMILES	TMEM16A inh	TLR9-MyD88 inh	TMEM16A act	TLR4-MyD88 BLA	GRK2 inh	NOD2 RIPK2 PPI	NOD2-RIPK2 conf	BLA counter
O=C(COc1cc(O)c2c(=O)c3ccccc3oc2c1)OCc1ccccc1	i	-6	i	·	1	-11	·	·
CC(C)(C)NC(=O)C(c1ccc(C#N)cc1)n1c(=O)c(-c2cc3ccccc3[nH]2)nc2ccccc21 (centres undefined)	·	·	·	·	·	54*	51*	70*
CC1OC2CC(=O)OC2C2=C1C(=O)c1c(O)cccc1C2=O (centres undefined)	·	·	·	·	·	70*	77*	-14
COc1ccc(NC2=CC(=O)CC(C)(C)C2)cc1OC	i	-5	i	11	0	23*	-11	-3
N#CC(=C1C=CC(=NO)C(Cl)=C1)c1ccc(Cl)cc1	·	8	i	·	·	42*	26*	23*
Cc1[nH]nc(-c2cccnc2)c1N=NN(C)C	·	15	i	·	·	37*	19	-1
O=C(COC(=O)c1ccccc1NCCO)NCC1CCCCC1	·	1	i	·	0	0	·	·
CC1(C(=O)NS(=O)(=O)c2ccc3ccccc3c2)CCN1C(=O)CC1CCCCC1 (centres undefined)	·	·	·	·	·	8	·	·
C=C1CC2(OC1=O)c1ccccc1CCc1ccccc12	·	16	i	·	·	84*	90*	25*
CN(C)c1ccc(-n2cccc2/C=C/[N+](=O)[O-])cc1	i	0	i	7	2	15	·	·
COCCn1c(SCc2ccc(C(=O)OC)o2)nc2ccccc2c1=O	i	6	i	10	1	-15	·	·
CCCOc1ccc(NC(=O)C2CC(=O)N/C(=N/N=C(C)/C=C/c3ccc(N(C)C)cc3)S2)cc1 (centres undefined)	i	10	i	13	0	22*	19	26*
Fc1ccc(/C=C2\CCCC3=C2Nc2ncnn2C3c2ccc(F)cc2)cc1 (centres undefined)	i	5	i	-10	3	26*	11	14*
O=C(Nc1ccc(S(=O)(=O)N2CCCCC2)cc1)C1CC(=O)N(c2ccccc2)C1 (centres undefined)	i	-2	i	·	1	-6	·	·
CN(c1ccccc1)S(=O)(=O)c1ccc(C(=O)NCC(c2ccco2)N2CCCCC2)cc1 (centres undefined)	·	8	i	·	3	25*	2	-2
CC(C)Nc1ncnc2c1ncn2[C@H]1CN(C2CCCC2)C[C@@H](CO)O1	·	·	·	·	·	-10	·	·
Cc1ccc(C)n1-n1cnc2sc(-c3ccccc3)cc2c1=O	i	-12	i	-10	2	-8	·	·

Source: PubChem BioAssay (several laboratories)
